Assay results reported in PubChem BioAssay (Tox21).
Results filed as inconclusive are left out. The source made the active and inactive calls. Unless noted, calls follow the shape of the dose curve; as a rule, active = well fitted curve in the direction sought with a large enough effect in the repeat runs; inconclusive = weak or mixed curves; inactive = no such curve, though single readings can be large; an effect the other way counts as inactive or inconclusive.

Tests used:
[1] = qHTS assay to identify small molecule agonists of the sonic hedgehog signaling (Shh) pathway (AID 1259368; calls by dose curve;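 also: NIH/3T3-derived 3T3Gli1-Luc cells carrying a stable Gli1-driven firefly luciferase reporter; series mostly up to about 92 µM; nearly all actives have a fitted effect of over 15% in size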)
Method in brief: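 Cells of a mouse NIH/3T3 clone stably expressing luciferase under the Gli1 transcriptional response element are exposed to test chemicals for 24 hr at 37 C. Pathway activation is detected as a rise in luminescence.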

[2] = qHTS assay to identify small molecule antagonists of the sonic hedgehog signaling (Shh) pathway (AID 1259369; calls by dose curve; also: nearly all actives have a fitted effect of over 45% in size)
Method in brief: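 Cells are plated and held 4hr at 37 C, compounds (DMSO) are pinned in, conditioned medium is added to stimulate the pathway, and after 24hr luciferase reagent is added for 30min before luminescence is read.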

[3] = target: Estrogen receptor beta (Homo sapiens) (UniProt Q92731); experiment: qHTS assay to identify small molecule agonists of the estrogen receptor beta (ER-beta) signaling pathway (AID 1259377; active = well fitted activation curve with a large enough effect in the signal ratio in the repeat runs, not every such curve was filed as active; the % refers to the signal ratio)
Method in brief: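 Reporter cells (HEK293T, ER-beta-UAS-bla) receive compounds or DMSO after a 6 hr pre-incubation. They then incubate 16 hr at 37C/5% CO2, and fluorescence from LiveBLAzer B/G substrate is measured after 2 hours at room temperature.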

[4] = target: Estrogen receptor beta (Homo sapiens) (UniProt Q92731); experiment: qHTS assay to identify small molecule antagonists of the estrogen receptor beta (ER-beta) signaling pathway (AID 1259378; active = well fitted inhibition curve with a large enough effect in the signal ratio in the repeat runs, not every such curve was filed as active; the % refers to the signal ratio)
Method in brief: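 ER-beta-UAS-bla HEK293T cells in 2% charcoal-stripped FBS medium treated with compound plus 1nM final 17-beta-estradiol for 16 hr at 37C. Beta-lactamase reporter read by FRET substrate fluorescence after 2 hours at room temperature.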

[5] = qHTS assay to identify small molecule agonists of the androgen receptor (AR) signaling pathway in the presence of an antagonist - cell viability counter screen (AID 1259379);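 also: MDA-kb2 human breast cancer cells carrying an MMTV luciferase reporter; series mostly up to about 92 µM; nearly all actives have a fitted effect of over 25% in size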
Method in brief: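 Cytotoxicity is assessed by CellTiter-Fluor in MDA-kb2 cells carrying an MMTV-driven luciferase reporter. Cells receive 3.0uM nilutamide plus compounds at 15 concentrations and incubate 16 hr at 37C without CO2 before fluorescence reading.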

[6] = qHTS assay to identify small molecule agonists of the estrogen receptor beta (ER-beta) signaling pathway - cell viability counter screen (AID 1259380); also: nearly all actives have a fitted effect of over 30% in size
Method in brief: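 Cytotoxicity is measured in parallel with the reporter screen: after 16 hr compound exposure at 37C and a 2 hr LiveBLAzer step, CellTiter-Glo is added to the same ER-beta-UAS-bla HEK293T wells and luminescence read after 30 min.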

[7] = qHTS assay to identify small molecule antagonists of the estrogen receptor beta (ER-beta) signaling pathway - cell viability counter screen (AID 1259382); also: series mostly up to about 92 µM; nearly all actives have a fitted effect of over 55% in size
Method in brief: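 Cytotoxicity counter screen multiplexed with the beta-lactamase antagonist assay: GripTite HEK293T ER-beta-bla cells were treated 16 hr with test chemicals in the presence of 1nM 17-beta-estradiol, and viability was measured by CellTiter-Glo.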

[8] = target: Estrogen receptor (Homo sapiens) (UniProt P03372); experiment: qHTS assay to identify small molecule agonists of the estrogen receptor alpha (ER-alpha) signaling pathway in the presence of an antagonist (AID 1259383; calls by dose curve; also: top concentration of the series differs between compounds; nearly all actives have a fitted effect of over 15% in size)
Method in brief: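 Agonist-mode confirmation in the presence of the ER antagonist ICI-182,780 at 10.0nM final. Breast-derived VM7Luc4E2 reporter cells were exposed to compounds for 22hr, and ERE-driven luciferase was quantified by luminescence.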

[9] = qHTS assay to identify small molecule agonists or antagonists of the thyroid stimulating hormone receptor (TSHR) signaling pathway - wild type cell line counter screen (AID 1259384; calls by dose curve)
Method in brief: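 Wild-type Hek293 cells, 800/well, 18 h at 37C, then compound with Ro20-1724 for 30 min RT. cAMP by HTRF (cAMP-d2/anti-cAMP cryptate), 1 h RT, fluorescence read. 15 concentrations, triplicates.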

[10] = target: Thyrotropin receptor (Homo sapiens) (UniProt P16473); experiment: qHTS assay to identify small molecule antagonists of the thyroid stimulating hormone receptor (TSHR) signaling pathway (AID 1259385; calls by dose curve; also: nearly all actives have a fitted effect of over 20% in size)
Method in brief: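 TSHR-HEK293 cells (800/well) plated 18 h, then compounds with Ro20-1724 and TSH at 1.5 ng/mL final, 30 min at room temperature. cAMP quantified by HTRF (cAMP-d2/anti-cAMP-cryptate, 1 h); 15 concentrations in triplicate.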

[11] = qHTS assay to identify small molecule agonists of the estrogen receptor alpha (ER-alpha) signaling pathway in the presence of an antagonist - cell viability counter screen (AID 1259386);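 also: series mostly up to about 92 µM; cells exposed to compounds for 22 h at 37 °C before the viability read; nearly all actives have a fitted effect of over 30% in size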
Method in brief: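 Cytotoxicity was measured in parallel with the ERE-luciferase agonist screen, in the same wells. The cells were VM7Luc4E2, which endogenously express ER-alpha, and treatment was with compounds plus 10.0nM ICI-182,780 for 22hr.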

[12] = target: Progesterone receptor (Homo sapiens) (UniProt P06401); experiment: qHTS assay to identify small molecule agonists of the progesterone receptor (PR) signaling pathway (AID 1346784; calls by dose curve; also: nearly all actives have a fitted effect of over 30% in size)
Method in brief: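 Reporter assay, GripTite PR-UAS-bla HEK 293T cells: 16 hr exposure to DMSO-dissolved compounds at 37C, 5% CO2, in steroid-depleted (2% charcoal-stripped FBS) medium; beta-lactamase measured by FRET fluorescence.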

[13] = target: Progesterone receptor (Homo sapiens) (UniProt P06401); experiment: qHTS assay to identify small molecule antagonists of the progesterone receptor (PR) signaling pathway (AID 1346795; active = well fitted inhibition curve with a large enough effect in the signal ratio in the repeat runs, not every such curve was filed as active; the % refers to the signal ratio)
Method in brief: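 Stimulus R5020 at 1 nM final; cells HEK293T PR-UAS-bla; medium with 2% charcoal-stripped FBS; compound exposure 16 hr at 37C, 5% CO2; detection by FRET beta-lactamase substrate, 2 hr, room temperature.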

[14] = qHTS assay to identify small molecule antagonists of the progesterone receptor (PR) signaling pathway - cell viability counter screen (AID 1346798); also: series mostly up to about 92 µM; nearly all actives have a fitted effect of over 50% in size
Method in brief: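 In the same plates used for the beta-lactamase readout, cell viability of compound- and R5020-treated PR-UAS-bla HEK293T cells (16 hr, 37C) was assessed by CellTiter-Glo luminescence.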

[15] = qHTS assay to identify small molecule agonists of the progesterone receptor (PR) signaling pathway - cell viability counter screen (AID 1346799; calls by dose curve; also: nearly all actives have a fitted effect of over 45% in size)
Method in brief: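 Multiplexed viability read: CellTiter-Glo luminescence, 30 min RT, following LiveBLAzer FRET measurement on PR-UAS-bla HEK293T cells exposed to compounds 16 hr.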

[16] = qHTS assay to identify small molecule antagonists of the TGF-beta/Smad signaling pathway - cell viability counter screen (AID 1346824); also: nearly all actives have a fitted effect of over 50% in size
Method in brief: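 SBE-bla HEK 293T cells, incubated overnight, then compound plus 0.25 ng/mL TGF-beta1 (stock added) for 5 hr at 37 C. Viability was read in the same wells by CellTiter-Glo luminescence after 30 min at room temperature.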

[17] = qHTS assay to identify small molecule agonists of the TGF-beta/Smad signaling pathway - cell viability counter screen (AID 1346829); also: top concentration of the series differs between compounds; nearly all actives have a fitted effect of over 45% in size
Method in brief: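 SBE-bla HEK 293T cells plated overnight, compound exposure 5 hr at 37 C. Viability read in the same wells by CellTiter-Glo luminescence after 30 min at room temperature, following the beta-lactamase read.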

[18] = target: Thyrotropin-releasing hormone receptor (Homo sapiens) (UniProt P34981); experiment: qHTS assay to identify small molecule antagonists of the thyrotropin-releasing hormone receptor (TRHR) signaling pathway (AID 1346877; active = well fitted inhibition curve with a large enough effect in the repeat runs, not every such curve was filed as active; also: series mostly up to about 51 µM)
Method in brief: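 Antagonism is measured as suppression of the calcium response to 1 nM TRH in TRHR-HEK293 cells that have been dye-loaded for 2 h at 37 °C after overnight plating. Each compound is tested at 15 concentrations in triplicate.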

[19] = qHTS assay to identify small molecule agonists of the TGF-beta/Smad signaling pathway (AID 1346859; active = well fitted activation curve with a large enough effect in the signal ratio in the repeat runs, not every such curve was filed as active; the % refers to the signal ratio; also: series mostly up to about 77 µM)
Method in brief: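 Screening used HEK 293T SBE-bla cells at 4,000/well. Test agents: 5 hr, 37 C. Detection: FRET substrate, 2 hr RT, then excitation 405 nm with emissions at 460 and 530 nm.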
% is scaled to controls: 0 for no effect and ±100 for the full control effect.

Thyrotropin receptor (Homo sapiens), sequence (P16473 whole entry, looked up): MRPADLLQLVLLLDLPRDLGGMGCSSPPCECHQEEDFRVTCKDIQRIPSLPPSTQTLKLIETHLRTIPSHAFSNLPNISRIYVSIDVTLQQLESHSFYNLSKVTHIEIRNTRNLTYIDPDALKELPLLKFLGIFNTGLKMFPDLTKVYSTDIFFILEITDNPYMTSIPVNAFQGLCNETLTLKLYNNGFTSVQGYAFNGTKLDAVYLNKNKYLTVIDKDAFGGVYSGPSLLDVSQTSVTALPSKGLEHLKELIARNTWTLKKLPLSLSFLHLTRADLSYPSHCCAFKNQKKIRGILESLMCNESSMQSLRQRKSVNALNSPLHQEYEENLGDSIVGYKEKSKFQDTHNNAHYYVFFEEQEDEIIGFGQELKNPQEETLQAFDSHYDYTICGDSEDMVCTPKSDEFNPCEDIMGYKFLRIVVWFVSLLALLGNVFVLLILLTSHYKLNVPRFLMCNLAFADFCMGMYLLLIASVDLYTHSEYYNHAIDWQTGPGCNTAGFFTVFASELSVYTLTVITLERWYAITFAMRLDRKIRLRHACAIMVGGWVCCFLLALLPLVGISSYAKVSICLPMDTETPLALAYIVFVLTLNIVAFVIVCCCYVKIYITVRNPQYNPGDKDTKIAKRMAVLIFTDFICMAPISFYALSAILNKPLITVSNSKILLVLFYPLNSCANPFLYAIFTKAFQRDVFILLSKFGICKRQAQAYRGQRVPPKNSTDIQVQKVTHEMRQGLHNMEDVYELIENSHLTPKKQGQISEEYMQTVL
Estrogen receptor beta (Homo sapiens), sequence (Q92731 whole entry, looked up): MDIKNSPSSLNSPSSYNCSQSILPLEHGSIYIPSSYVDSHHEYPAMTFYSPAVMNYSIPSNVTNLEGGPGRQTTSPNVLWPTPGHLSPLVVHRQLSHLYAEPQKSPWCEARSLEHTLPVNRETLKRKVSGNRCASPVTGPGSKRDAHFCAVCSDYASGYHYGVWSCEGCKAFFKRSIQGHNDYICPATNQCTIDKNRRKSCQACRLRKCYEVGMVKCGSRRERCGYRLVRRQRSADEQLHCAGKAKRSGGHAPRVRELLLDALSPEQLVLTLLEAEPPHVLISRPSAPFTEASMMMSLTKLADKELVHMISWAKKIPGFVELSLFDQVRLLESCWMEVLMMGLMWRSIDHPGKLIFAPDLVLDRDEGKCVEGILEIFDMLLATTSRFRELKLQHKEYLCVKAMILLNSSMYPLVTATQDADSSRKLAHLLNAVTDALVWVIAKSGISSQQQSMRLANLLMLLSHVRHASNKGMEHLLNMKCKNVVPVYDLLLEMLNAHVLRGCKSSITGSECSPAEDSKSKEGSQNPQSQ
Thyrotropin-releasing hormone receptor (Homo sapiens), sequence (P34981 whole entry, looked up): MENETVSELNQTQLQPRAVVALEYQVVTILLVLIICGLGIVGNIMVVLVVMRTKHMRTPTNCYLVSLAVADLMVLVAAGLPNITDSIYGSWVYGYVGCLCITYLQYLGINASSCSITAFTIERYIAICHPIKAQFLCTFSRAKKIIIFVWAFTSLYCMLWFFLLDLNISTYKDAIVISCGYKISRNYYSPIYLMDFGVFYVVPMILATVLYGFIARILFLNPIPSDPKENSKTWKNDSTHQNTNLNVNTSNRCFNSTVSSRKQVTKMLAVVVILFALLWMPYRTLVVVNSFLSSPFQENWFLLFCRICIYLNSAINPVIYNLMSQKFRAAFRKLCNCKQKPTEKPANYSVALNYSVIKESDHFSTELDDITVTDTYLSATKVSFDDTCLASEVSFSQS
Progesterone receptor (Homo sapiens), sequence (P06401 whole entry, looked up): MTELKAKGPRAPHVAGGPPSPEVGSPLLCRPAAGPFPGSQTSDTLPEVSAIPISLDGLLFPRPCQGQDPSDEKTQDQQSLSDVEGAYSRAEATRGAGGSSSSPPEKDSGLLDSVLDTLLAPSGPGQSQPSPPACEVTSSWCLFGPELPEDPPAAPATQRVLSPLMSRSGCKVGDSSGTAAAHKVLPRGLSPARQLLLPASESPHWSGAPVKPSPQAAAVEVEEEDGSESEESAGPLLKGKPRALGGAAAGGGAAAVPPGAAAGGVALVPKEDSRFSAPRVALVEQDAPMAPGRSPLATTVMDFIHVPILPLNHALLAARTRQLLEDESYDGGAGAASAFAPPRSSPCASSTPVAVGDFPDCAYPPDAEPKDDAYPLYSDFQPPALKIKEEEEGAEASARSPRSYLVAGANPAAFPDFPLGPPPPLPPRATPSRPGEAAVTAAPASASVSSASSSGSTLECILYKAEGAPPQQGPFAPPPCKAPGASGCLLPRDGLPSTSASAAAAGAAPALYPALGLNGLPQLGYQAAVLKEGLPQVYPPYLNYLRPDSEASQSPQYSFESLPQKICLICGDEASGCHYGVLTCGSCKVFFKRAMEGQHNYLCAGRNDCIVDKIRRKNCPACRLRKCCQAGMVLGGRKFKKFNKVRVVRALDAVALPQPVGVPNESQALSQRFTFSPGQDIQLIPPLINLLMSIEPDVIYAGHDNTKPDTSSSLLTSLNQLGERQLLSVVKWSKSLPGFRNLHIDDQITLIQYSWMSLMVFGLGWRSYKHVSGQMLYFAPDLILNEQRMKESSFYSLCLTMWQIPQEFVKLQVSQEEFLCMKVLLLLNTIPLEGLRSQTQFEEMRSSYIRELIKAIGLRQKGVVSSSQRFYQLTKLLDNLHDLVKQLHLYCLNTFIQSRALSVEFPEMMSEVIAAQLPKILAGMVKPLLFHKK
Estrogen receptor (Homo sapiens), sequence (P03372 whole entry, looked up): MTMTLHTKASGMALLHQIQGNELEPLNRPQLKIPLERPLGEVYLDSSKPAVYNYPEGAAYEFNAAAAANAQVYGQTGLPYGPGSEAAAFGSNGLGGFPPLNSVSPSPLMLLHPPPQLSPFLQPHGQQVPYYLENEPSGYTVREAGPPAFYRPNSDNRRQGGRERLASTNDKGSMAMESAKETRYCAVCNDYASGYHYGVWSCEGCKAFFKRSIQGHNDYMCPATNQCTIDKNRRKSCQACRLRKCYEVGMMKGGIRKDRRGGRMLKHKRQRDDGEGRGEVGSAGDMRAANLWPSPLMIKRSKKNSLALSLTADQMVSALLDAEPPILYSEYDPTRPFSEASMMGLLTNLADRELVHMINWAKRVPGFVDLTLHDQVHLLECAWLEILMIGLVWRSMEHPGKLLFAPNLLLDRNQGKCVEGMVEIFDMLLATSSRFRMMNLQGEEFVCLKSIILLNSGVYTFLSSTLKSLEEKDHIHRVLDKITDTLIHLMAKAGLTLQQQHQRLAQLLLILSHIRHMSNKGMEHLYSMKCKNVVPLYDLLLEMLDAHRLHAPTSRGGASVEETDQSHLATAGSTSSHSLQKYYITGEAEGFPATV

CCN1CCC[C@H]1CNC(=O)c1c(O)c(Cl)cc(Cl)c1OC
inactive: outcome [1] | Potency [2] | outcome [3] | outcome [4] | Potency [5] | Potency [6] | Potency [7] | Potency [8] | outcome [9] | Potency [10] | Potency [11] | Potency [12] | Potency [13] | Potency [14] | Potency [15] | Potency [16] | outcome [17] | outcome [18]

O=C[C@H](O)[C@@H](O)[C@H](O)[C@H](O)CO
inactive: outcome [1] | Potency [2] | outcome [3] | outcome [4] | Potency [5] | Potency [6] | Potency [7] | Potency [8] | outcome [9] | Potency [10] | Potency [11] | Potency [12] | Potency [13] | Potency [14] | Potency [15] | Potency [16] | outcome [17] | outcome [19] | outcome [18]

Cc1c(NC(C)C)c(=O)n(-c2ccccc2)n1C
inactive: outcome [1] | Potency [2] | outcome [3] | outcome [4] | Potency [5] | Potency [6] | Potency [7] | Potency [8] | outcome [9] | Potency [10] | Potency [11] | Potency [12] | Potency [14] | Potency [15] | Potency [16] | outcome [17] | outcome [18]

Cc1ccc(C#N)cc1
inactive: outcome [1] | Potency [2] | outcome [3] | outcome [4] | Potency [5] | Potency [6] | Potency [7] | Potency [8] | outcome [9] | Potency [10] | Potency [11] | Potency [12] | Potency [13] | Potency [14] | Potency [15] | Potency [16] | outcome [17] | outcome [19] | outcome [18]

COC(C)(C)CCCC(C)CC=O (stereo not drawn)
inactive: outcome [1] | Potency [2] | outcome [3] | outcome [4] | Potency [5] | Potency [6] | Potency [7] | outcome [9] | Potency [10] | Potency [11] | Potency [12] | Potency [13] | Potency [14] | Potency [15] | Potency [16] | outcome [17]

O=C(O)CN(CCOCCOCCN(CC(=O)O)CC(=O)O)CC(=O)O
inactive: activity change [1] -0.0947% [at 0.349 µM] | activity change, negative = inhibition [2] 23.6% [at 0.349 µM] | activation [3] -3.04% [at 0.348 µM] | activity, negative = inhibition [4] -7.82% [at 0.349 µM] | activity change, negative = cytotoxicity [5] 4.76% [at 0.35 µM] | activity change, negative = cytotoxicity [6] 9.83% [at 0.349 µM] | activity change, negative = cytotoxicity [7] 2.26% [at 0.349 µM] | cAMP activity change [9] 3.85% [at 0.349 µM] | activity change, negative = inhibition [10] 0.526% [at 0.349 µM] | activity change, negative = cytotoxicity [11] 2.94% [at 0.349 µM] | activation [12] -1.13% [at 0.349 µM] | activity change, negative = inhibition [13] 0.191% [at 0.348 µM] | activity change, negative = cytotoxicity [14] 5.83% [at 0.348 µM] | activity change, negative = cytotoxicity [15] 5.81% [at 0.349 µM] | viability change, negative = cytotoxic [16] 3.24% [at 0.29 µM] | activity change, negative = cytotoxicity [17] 0.742% [at 0.29 µM] | activation [19] 3.14% [at 0.29 µM]

COCCCOCCCOC
inactive: outcome [1] | Potency [2] | outcome [3] | outcome [4] | Potency [5] | Potency [6] | Potency [7] | Potency [8] | outcome [9] | Potency [10] | Potency [11] | Potency [12] | Potency [13] | Potency [14] | Potency [15] | Potency [16] | outcome [19]
